PubChem BioAssay
Calls of active or inactive are those of the source. Unless noted, no rule for the calls is given here.

What was measured:
[1] = system: XIP peptide (Xip251-270) binding; test: XIP fragment 251-270 binding compounds – biochemical, small-molecule microarray, fluorescence 635/667 nm, 0.1 µg/mL protein, primary screen (AID 1182); details: fluorescent protein binding, 635 nm, higher = more signal, called active from +8 up or from −8 down
XIP peptide (Xip251-270) = test: compounds binding XIP fragment 251-270 – biochemical, small-molecule microarray, fluorescence 635/667 nm, 0.5 µg/mL protein, primary screen (AID 1183); details: fluorescence 635 nm, higher = more signal
[2] = blood-stage malaria parasite viability loss – strain 3D7, DAPI fluorescence, 100 nL, primary screen (AID 1184);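 also: parasites grown inside human red blood cells in medium with human serum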; details: P. falciparum 3D7 growth, 3 d, higher = more signal
[3] = target: Homeobox protein Hox-A13 (Mus musculus) (UniProt Q62424); test: disruptors of Hoxa13 oligonucleotide interaction – biochemical, fluorescence polarization, labeled oligonucleotide, primary screen (AID 1185); details: Hoxa13:DNA binding, 15 min, higher = more signal, called active from +8 up or from −8 down
[4] = blockers of DNA damage checkpoint Chk1 activation – imaging, HeLa, hydroxyurea, phospho-Chk1 antibody, percent positive cells, primary screen (AID 1186); details: hydroxyurea-induced phospho-Chk1 immunofluorescence imaging, higher = more signal
[5] = blockers of DNA damage checkpoint Chk1 activation – imaging, HeLa, hydroxyurea, phospho-Chk1 nuclear intensity, primary screen (AID 1187); details: hydroxyurea-induced phospho-Chk1 immunofluorescence imaging, higher = more signal

Homeobox protein Hox-A13 (Mus musculus), sequence (Q62424 whole entry, looked up): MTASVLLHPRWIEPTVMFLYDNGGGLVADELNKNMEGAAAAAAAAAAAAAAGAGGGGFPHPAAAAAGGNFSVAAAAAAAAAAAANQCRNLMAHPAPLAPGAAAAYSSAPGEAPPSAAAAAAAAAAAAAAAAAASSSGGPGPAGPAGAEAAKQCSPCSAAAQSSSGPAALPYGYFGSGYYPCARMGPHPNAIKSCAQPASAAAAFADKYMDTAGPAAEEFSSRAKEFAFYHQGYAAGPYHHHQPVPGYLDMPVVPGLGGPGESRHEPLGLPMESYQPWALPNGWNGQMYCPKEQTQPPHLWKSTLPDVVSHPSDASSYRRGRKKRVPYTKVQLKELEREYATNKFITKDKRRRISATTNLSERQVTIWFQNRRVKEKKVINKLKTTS

C=C(CCCC)C(=O)CC[C@H](OC(C)=O)c1cccc(OCCO)c1
composite z-score [1]: 0.162 (inactive)
composite z-score (XIP peptide (Xip251-270)): -0.0976
z-score [2]: -1.98
z-score [3]: -5.04 (inactive)
z-score [4]: -0.0717 (inactive)
z-score [5]: -0.148 (inactive)

NC(=O)[C@@H]1[C@H]2C(=O)O[C@H](c3ccccc3)[C@H](c3ccccc3)N2[C@H](c2ccc(O)cc2)[C@@]12C(=O)Nc1ccc(C#CC3(O)CCCCCC3)cc12
composite z-score [1]: 0.734 (inactive)
composite z-score (XIP peptide (Xip251-270)): 0.458
z-score [2]: 0.907
z-score [3]: -3.37 (inactive)
z-score [4]: -0.0527 (inactive)
z-score [5]: 0.0812 (inactive)

C=CCOC(=O)[C@@H]1[C@H]2C(=O)O[C@H](c3ccccc3)[C@H](c3ccccc3)N2[C@H](c2ccc(OCCOC(=O)[C@@H]3C[C@@H]4C(=O)N[C@@H](CCCCN(C)C)C(=O)N4[C@@H]3c3ccc(O)cc3)cc2)[C@@]12C(=O)Nc1ccc(I)cc12
composite z-score [1]: 1.45 (inactive)
composite z-score (XIP peptide (Xip251-270)): 0.783
z-score [2]: -0.369
z-score [3]: 5.96 (inactive)
z-score [4]: -0.0333 (inactive)
z-score [5]: 0.121 (inactive)

O=C1C[C@]2(c3ccc([N+](=O)[O-])cc3)C(=O)N(CCN3CCOCC3)c3cc(CO)ccc3[C@H]2N1C1CCCCC1
composite z-score [1]: 1.2 (inactive)
composite z-score (XIP peptide (Xip251-270)): 0.314
z-score [2]: 0.476
z-score [3]: -2.02 (inactive)
z-score [4]: -0.533 (inactive)
z-score [5]: -0.355 (inactive)

C=C/C=C/[C@H]1C(=C)CN([C@@H](Cc2ccccc2)C(=O)OC)[C@@H]1[C@H](O)Cc1ccccc1
composite z-score [1]: -0.245 (inactive)
composite z-score (XIP peptide (Xip251-270)): 0.497
z-score [2]: -1.2
z-score [3]: -1.43 (inactive)
z-score [4]: -0.0246 (inactive)
z-score [5]: -0.368 (inactive)

CCCCN1CC=CC23O[C@@H]4/C=C\CCC(C)OC(=O)C4[C@H]2C(=O)N(CCCCCO)[C@@H]3C1=O (stereo partly specified)
composite z-score [1]: -0.725 (inactive)
composite z-score (XIP peptide (Xip251-270)): 0.552
z-score [2]: -0.232
z-score [3]: -4.53 (inactive)
z-score [4]: -0.795 (inactive)
z-score [5]: -0.518 (inactive)

COCCn1c(C(=O)N2CCCC2)cc2c1C[C@H]1CN(C(=O)c3ccccc3)[C@@](Cc3ccc(F)cc3)(C(=O)OC)[C@@H]21
composite z-score [1]: 0.254 (inactive)
composite z-score (XIP peptide (Xip251-270)): 0.794
z-score [2]: -1.01
z-score [3]: -5.83 (inactive)
z-score [4]: 0.0536 (inactive)
z-score [5]: 0.375 (inactive)

C=CCOC(=O)[C@H]1[C@@H]2C(=O)O[C@@H](c3ccccc3)[C@@H](c3ccccc3)N2[C@@H](c2ccc(OCCOC(=O)[C@H]3C[C@H]4C(=O)N5CCC[C@H]5C(=O)N4[C@H]3c3ccc(O)cc3)cc2)[C@]12C(=O)Nc1ccc(I)cc12
composite z-score [1]: 2.85 (inactive)
composite z-score (XIP peptide (Xip251-270)): 0.84
z-score [2]: -1.28
z-score [3]: 0.622 (inactive)
z-score [4]: -0.187 (inactive)
z-score [5]: 0.366 (inactive)

CN1C(=O)C2C=CC(C(O)c3ccc(I)cc3)N(N3CCCCC3)C2C1=O (stereo unspecified)
composite z-score [1]: 0.405 (inactive)
composite z-score (XIP peptide (Xip251-270)): 0.771
z-score [2]: -0.378
z-score [3]: -4.82 (inactive)
z-score [4]: 0.151 (inactive)
z-score [5]: -0.062 (inactive)

C=CC[C@]12N=C(c3ccc(OCCCO)cc3)O[C@H]1c1ccccc1N(Cc1ccccc1)C2=O
composite z-score [1]: 0.0479 (inactive)
composite z-score (XIP peptide (Xip251-270)): 0.586
z-score [2]: -2.17
z-score [3]: 0.196 (inactive)
z-score [4]: -0.241 (inactive)
z-score [5]: -0.197 (inactive)

CC(C)C(CO)N1C(=O)[C@@H]2[C@H]3C(=O)OCC=C[C@H]3OC23C=CCN(C(C)C)C(=O)[C@@H]13 (stereo partly specified)
composite z-score [1]: 1.63 (inactive)
composite z-score (XIP peptide (Xip251-270)): -0.0455
z-score [2]: -0.499
z-score [3]: -4.02 (inactive)
z-score [4]: 0.475 (inactive)
z-score [5]: 0.305 (inactive)

C=CCOC(=O)[C@H]1[C@@H]2C(=O)O[C@@H](c3ccccc3)[C@@H](c3ccccc3)N2[C@@H](c2ccc(OCCOC(=O)[C@H]3C[C@H]4C(=O)N[C@@H](CC(C)C)C(=O)N4[C@H]3c3ccc(O)cc3)cc2)[C@]12C(=O)Nc1ccc(I)cc12
composite z-score [1]: 0.626 (inactive)
composite z-score (XIP peptide (Xip251-270)): 0.75
z-score [2]: -0.061
z-score [3]: 6.65 (inactive)
z-score [4]: 0.293 (inactive)
z-score [5]: 0.198 (inactive)

COCCOC(=O)N1C(=O)[C@@]2(c3cc(C#CC4=CCCCC4)ccc31)[C@H](c1ccc(O)cc1)N1[C@H](c3ccccc3)[C@H](c3ccccc3)OC(=O)[C@H]1[C@@H]2C(N)=O
composite z-score [1]: 0.181 (inactive)
composite z-score (XIP peptide (Xip251-270)): 0.751
z-score [2]: -0.0117
z-score [3]: -1.22 (inactive)
z-score [4]: 0.0809 (inactive)
z-score [5]: 0.185 (inactive)

CO[C@H]1O[C@H](CO)[C@@H](OC(=O)Nc2ccc(Br)cc2)[C@H](OC(=O)c2cc3ccccc3[nH]2)[C@H]1OC(=O)c1cc2ccccc2[nH]1
composite z-score [1]: 1.36 (inactive)
composite z-score (XIP peptide (Xip251-270)): 0.716
z-score [2]: -1.64
z-score [3]: -2.09 (inactive)
z-score [4]: -0.547 (inactive)
z-score [5]: -0.872 (inactive)

CN1C(=O)C2C=CC(C(O)C3=C[C@H]4C[C@@H](C3)C4(C)C)N(Nc3ccccc3)C2C1=O (stereo partly specified)
composite z-score [1]: 0.654 (inactive)
composite z-score (XIP peptide (Xip251-270)): 0.151
z-score [2]: 0.821
z-score [3]: -3.75 (inactive)
z-score [4]: -0.556 (inactive)
z-score [5]: -0.864 (inactive)

O=C1OCCC=C[C@H]2OC34C=CCN(CCN5CCOCC5)C(=O)[C@H]3N(CCCCCCO)C(=O)[C@@H]4C12 (stereo partly specified)
composite z-score [1]: 0.995 (inactive)
composite z-score (XIP peptide (Xip251-270)): 0.091
z-score [2]: -0.0217
z-score [3]: -5.15 (inactive)
z-score [4]: -0.334 (inactive)
z-score [5]: -0.109 (inactive)
